The record followed here is PubChem BioAssay (Tox21).

Results filed as inconclusive are left out. A call without a number means that no potency is given here. Active and inactive are the calls of the source. Calls follow the shape of the full dose curve.

Muscarinic acetylcholine receptor M1 (Homo sapiens), sequence (P11229 whole entry, looked up): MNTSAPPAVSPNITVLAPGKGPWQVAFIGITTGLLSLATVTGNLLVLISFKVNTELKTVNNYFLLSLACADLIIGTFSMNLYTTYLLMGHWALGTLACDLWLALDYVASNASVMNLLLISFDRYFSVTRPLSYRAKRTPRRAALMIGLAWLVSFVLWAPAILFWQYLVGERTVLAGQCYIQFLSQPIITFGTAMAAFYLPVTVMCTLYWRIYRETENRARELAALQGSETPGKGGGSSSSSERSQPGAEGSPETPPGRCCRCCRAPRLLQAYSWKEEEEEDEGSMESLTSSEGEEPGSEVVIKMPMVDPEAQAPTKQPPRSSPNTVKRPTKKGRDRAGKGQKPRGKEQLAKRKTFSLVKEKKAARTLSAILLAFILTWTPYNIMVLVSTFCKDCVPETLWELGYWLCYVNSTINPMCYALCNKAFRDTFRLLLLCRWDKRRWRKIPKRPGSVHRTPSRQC

In one test the target is Muscarinic acetylcholine receptor M1 (Homo sapiens) (UniProt P11229). In words: Cholinergic receptor muscarinic 1 (CHRM1) small molecule antagonists, cell-based qHTS assay (AID 1963588). Also: nearly all actives have a fitted effect of over 40% in size. Particulars: CHRM1-CHO antagonist mode, calcium flux fluorescence; series mostly up to 61.5 µM. The method in brief:
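Compounds were tested at 15 concentrations in three independent runs. Dye-loaded CHRM1-CHO cells were exposed 5 min at room temperature before stimulation by acetylcholine added at 50nM. Intracellular calcium was read kinetically on FDSS for 3 min.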
For orientation: Quantitative high-throughput screening tests each substance at several concentrations.
For `C=Cc1c(C)c2cc3[nH]c(cc4nc(cc5nc(cc1[nH]2)C(C)=C5CCC(=O)O)C(CCC(=O)O)=C4C)c(C)c3C=C`, the Potency entry is “inactive”. As for `CCCCCCCOC(=O)CCC`, the Potency entry is “inactive”.

On to `CCCCCCCCC(=O)OCC(C)OC(=O)CCCCCCCC` (configuration not stated), for which the Potency entry was “inactive”. On to `CCN1/C(=C/C=C/c2sc3ccccc3[n+]2CC)Sc2ccccc21`, for which the activity, negative = inhibition is -35.2% [at 12.6 µM] (inactive). In the case of `c1cnc(N2CCN(Cc3ccc4c(c3)OCO4)CC2)nc1`, the Potency result was “inactive”. On the same count and under the same terms, in the case of `C=C[Si]1(C)O[Si](C)(C=C)O[Si](C)(C=C)O[Si](C)(C=C)O1` (configuration not stated) it was “inactive”; in that of `CCN(Cc1cccnc1)C(=O)c1cccc(Cl)c1[C@]1(C)C(=O)N(Cc2ccc(OC)cc2OC)c2ccc(Cl)cc21`, “inactive”. In the case of `CCCNC(C)(C)COC(=O)c1ccccc1`, the Potency result was “inactive”. Turning to `CCCCCCCCCCl`, the Potency result is “inactive”. On the same count and under the same terms, in the case of `CCCCCC(C)OC(=O)COc1ccc(Cl)c2cccnc12` (configuration not stated) it was “inactive”. Still for that read-out and setting: the entry for `CC(=O)Nc1ccc(/C=N/NC(N)=S)cc1` is “inactive”; for `C=O` it is “inactive”.

Turning to `CC(C)(C)C1=CC(=O)C=C(C(C)(C)C)C1=O`, the Potency result was “inactive”. For `C=CC(=C)CCCC(C)(C)OC(C)=O`, the Potency result is “inactive”. `CC/C=C\CCCCCCCCCCOC(C)=O`: the Potency entry is “inactive”. In the case of `Oc1ccc(C2(c3ccc(O)cc3)CC3CC2C2CCCC32)cc1` (configuration not stated), the Potency result was “inactive”. The same measure, in the same setting: in the case of `O=c1[nH]c(=O)n([C@H]2C[C@H](O)[C@@H](CO)O2)cc1C(F)(F)F` it was “inactive”.

Take `Cc1cc(O)c2c(O)c3c(O)cccc3cc2c1`: the Potency result is “inactive”.

For `Cc1ccc(Br)cc1`, the Potency entry was “inactive”. Consider `CC1CCC(CO)CC1` (configuration not stated), for which the Potency result is “inactive”.

With `C=Cc1ccc(OC(C)=O)cc1`, the Potency result was “inactive”. With `Nc1ccc(/C=C/c2ccc(N)cc2S(=O)(=O)O)c(S(=O)(=O)O)c1`, the activity, negative = inhibition is 18% [at 0.232 µM] (inactive). On to `Cc1cccc(N(C)C(=S)Oc2ccc3c(c2)C2CCC3C2)c1` (configuration not stated), for which the Potency entry is “inactive”.

On to `Cc1c(N)cccc1N`, for which the Potency result was “inactive”.

Consider `CCC(CC)CO`, for which the Potency result is “inactive”. Take `Cc1c(N)c(=O)n(-c2ccccc2)n1C`: the Potency entry is “inactive”. On to `N/C(=N\N=C\c1ccc(Cl)cc1)N/N=C/c1ccc(Cl)cc1`, for which the Potency entry was “inactive”. Consider `O=C(NN1CCCC1)NS(=O)(=O)c1ccc(Cl)cc1`, for which the Potency result is “inactive”.

Turning to `C=C[Si](OC(C)=O)(OC(C)=O)OC(C)=O`, the Potency entry was “inactive”. On to `O=C1C=CC(=O)N1`, for which the Potency entry was “inactive”. Turning to `CSc1ccc(Oc2ccc(S(N)(=O)=O)cc2CN(C)C)cc1C`, the Potency result is “inactive”. On the same count and under the same terms, in the case of `Cc1ccccc1S` it was “inactive”; in that of `Cc1ccc(O)c2ncccc12`, “inactive”. For the compound `COC(OC)(C(=O)c1ccccc1)c1ccccc1`, the Potency entry is “inactive”.

Consider `Cc1c(Nc2ncccc2C(=O)O)cccc1C(F)(F)F`, for which the Potency entry was “inactive”. In the case of `CC1(C)[C@@H](O)CC[C@]2(C)[C@H]3C(=O)C=C4[C@@H]5C[C@@](C)(C(=O)O)CC[C@]5(C)CC[C@@]4(C)[C@]3(C)CC[C@@H]12`, the Potency result was “inactive”. For `CCCCCCCCS(=O)(=O)O`, the Potency entry was “inactive”.

Another test has the same target. In words: Cholinergic receptor muscarinic 1 (CHRM1) small molecule agonists, cell-based qHTS assay (AID 1963589). Also: nearly all actives have a fitted effect of over 35% in size. Particulars: CHRM1-CHO cells, agonist mode, calcium flux fluorescence; series mostly up to 76.8 µM. The method in brief: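 Agonist-mode calcium-flux screen: compounds at 15 concentrations, three independent runs, were pin-transferred onto dye-loaded human CHRM1-CHO cells. Fluorescence was then recorded kinetically every second over minutes.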
In the case of `C=Cc1c(C)c2cc3[nH]c(cc4nc(cc5nc(cc1[nH]2)C(C)=C5CCC(=O)O)C(CCC(=O)O)=C4C)c(C)c3C=C`, the Potency entry was “inactive”. In the case of `CCCCCCCOC(=O)CCC`, the Potency result is “inactive”.

Take `CCCCCCCCC(=O)OCC(C)OC(=O)CCCCCCCC` (configuration not stated): the Potency result is “inactive”.

With `CCN1/C(=C/C=C/c2sc3ccccc3[n+]2CC)Sc2ccccc21`, the activation was -0.119% [at 15.8 µM] (inactive).

Take `c1cnc(N2CCN(Cc3ccc4c(c3)OCO4)CC2)nc1`: the Potency entry was “inactive”.

`CCN(Cc1cccnc1)C(=O)c1cccc(Cl)c1[C@]1(C)C(=O)N(Cc2ccc(OC)cc2OC)c2ccc(Cl)cc21`: the Potency result was “inactive”. For the compound `CCCNC(C)(C)COC(=O)c1ccccc1`, the Potency entry was “inactive”.

As to `CCCCCCCCCCl`, the Potency result was “inactive”. Turning to `CCCCCC(C)OC(=O)COc1ccc(Cl)c2cccnc12` (configuration not stated), the Potency entry was “inactive”. On to `CC(=O)Nc1ccc(/C=N/NC(N)=S)cc1`, for which the Potency result is “inactive”.

Regarding `C=O`, the Potency result is “inactive”.

Regarding `CC(C)(C)C1=CC(=O)C=C(C(C)(C)C)C1=O`, the Potency result was “inactive”.

`C=CC(=C)CCCC(C)(C)OC(C)=O`: the Potency result was “inactive”. Regarding `CC/C=C\CCCCCCCCCCOC(C)=O`, the Potency result is “inactive”. Turning to `Oc1ccc(C2(c3ccc(O)cc3)CC3CC2C2CCCC32)cc1` (configuration not stated), the Potency result was “inactive”. In the case of `O=c1[nH]c(=O)n([C@H]2C[C@H](O)[C@@H](CO)O2)cc1C(F)(F)F`, the Potency result is “inactive”. Still for that read-out and setting: in the case of `Cc1cc(O)c2c(O)c3c(O)cccc3cc2c1` it was “inactive”; in that of `Cc1ccc(Br)cc1`, “inactive”.

Take `CC1CCC(CO)CC1` (configuration not stated): the Potency result is “inactive”. For `C=Cc1ccc(OC(C)=O)cc1`, the Potency result is “inactive”.

On to `Nc1ccc(/C=C/c2ccc(N)cc2S(=O)(=O)O)c(S(=O)(=O)O)c1`, for which the activation is 0.145% [at 0.29 µM] (inactive).

For `Cc1cccc(N(C)C(=S)Oc2ccc3c(c2)C2CCC3C2)c1` (configuration not stated), the Potency result is “inactive”. Take `Cc1c(N)cccc1N`: the Potency result was “inactive”.

Turning to `CCC(CC)CO`, the Potency result was “inactive”.

Regarding `Cc1c(N)c(=O)n(-c2ccccc2)n1C`, the Potency entry is “inactive”. The same measure, in the same setting: in the case of `N/C(=N\N=C\c1ccc(Cl)cc1)N/N=C/c1ccc(Cl)cc1` it was “inactive”; in that of `O=C(NN1CCCC1)NS(=O)(=O)c1ccc(Cl)cc1`, “inactive”; in that of `CSc1ccc(Oc2ccc(S(N)(=O)=O)cc2CN(C)C)cc1C`, “inactive”. As for `CCc1ccc2c(c1)C(=O)c1ccccc1C2=O`, the Potency entry was “inactive”. For the compound `Cc1ccccc1S`, the Potency result is “inactive”.

On to `OCCOCC#CCOCCO`, for which the Potency entry was “inactive”. Take `Cc1ccc(O)c2ncccc12`: the Potency entry is “inactive”. Regarding `COC(OC)(C(=O)c1ccccc1)c1ccccc1`, the Potency result was “inactive”. In the case of `Cc1c(Nc2ncccc2C(=O)O)cccc1C(F)(F)F`, the Potency result is “inactive”. Still for that read-out and setting: in the case of `CCCCCCCCS(=O)(=O)O` it was “inactive”.
